Compound activity as filed in PubChem.
Compounds with a hit are over-represented: about 1.4% of the library has one in this group of screens.
AmpC detergent: qHTS Inhibitors of AmpC Beta-Lactamase (assay with detergent) | Potency, µM (top dose mostly 114 µM), without a hit: at the top dose activity change, negative = inhibition, actives largely listed as inhibitors | P00811 | 370,000 compounds, 0.041% hits | AID 485294, 2010 | AmpC hydrolysis of nitrocefin, absorbance 480 nm, 0.01% Triton;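 further: 0% = no-compound wells and -100% = no-enzyme wells; nearly all actives have a fitted effect of over 25% in size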
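20 mM phosphate pH 7.0 + 0.01% (detergent screen) or 0.0001% Triton X-100; 5.3 nM AmpC reagent; cpd preinc 15 min RT; nitrocefin (800 uM stock) to start; A480 q20 s × 4 min; Activity was normalised to no-enzyme and no-compound control wells.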
LmPK inhibitor: qHTS Assay for Inhibitors of Leishmania Mexicana Pyruvate Kinase (LmPK); Q27686; purified LmPK, Kinase-Glo ATP luminescence, 1 h; Potency, µM (top dose mostly 57.5 µM), inactives show at the highest dose activity change, negative = inhibition, hits mostly inhibitors; 290,000 compounds, 0.37% hits
Target sequence (Q27686 whole entry, looked up): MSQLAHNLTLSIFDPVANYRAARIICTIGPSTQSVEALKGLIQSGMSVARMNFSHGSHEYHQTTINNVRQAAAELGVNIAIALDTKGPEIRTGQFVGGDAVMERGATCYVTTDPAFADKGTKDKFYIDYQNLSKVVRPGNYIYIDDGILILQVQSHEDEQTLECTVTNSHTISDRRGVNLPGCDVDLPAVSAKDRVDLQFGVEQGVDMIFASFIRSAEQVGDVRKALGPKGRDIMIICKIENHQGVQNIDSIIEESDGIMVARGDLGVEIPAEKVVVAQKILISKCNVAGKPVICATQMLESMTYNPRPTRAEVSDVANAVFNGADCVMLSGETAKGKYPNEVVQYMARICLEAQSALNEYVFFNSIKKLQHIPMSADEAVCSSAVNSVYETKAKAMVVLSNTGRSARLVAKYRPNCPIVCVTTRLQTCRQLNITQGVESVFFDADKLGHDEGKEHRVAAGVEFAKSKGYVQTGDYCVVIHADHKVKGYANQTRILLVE
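Pyruvate kinase activity monitored as ATP production (luciferase luminescence). Conditions: 0.1 nM enzyme, 0.5 mM PEP, 0.1 mM ADP, 1 h, RT; normalized against uninhibited and no-enzyme wells.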
RE007 growth inh: qHTS Assay for Inhibitors of the HIV-1 protein Vpr; 360,000 compounds, 0.21% hits; Potency, µM (top dose mostly 92.2 µM), for the others: top-dose activity change, negative = less growth, actives largely listed as inhibitors; S. pombe RE007 Vpr strain, BacTiter-Glo ATP luminescence, 24 h; AID 651644, 2012; active means well fitted falling curve with a large enough effect; inconclusive means small, poorly fitted or top-dose-only effect; inactive means no such curve, though single readings can be large or run the other way; further: nearly all actives have a fitted effect of over 50% in size
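Fission yeast strain RE007, carrying one chromosomally integrated HIV-1 vpr copy, was seeded at OD 0.01 in PMG+AL medium with 23 nL pinned compound. After 24 h at 30 °C and 99% humidity, viability was read by BacTiter-Glo luminescence.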
Giardia FBPA inh: qHTS Assay for Inhibitors of Fructose-1,6-bisphosphate Aldolase from Giardia Lamblia | A8B2U2 | purified Giardia FBPA | Potency, µM (doses to about 59.6 µM), without a hit: at the highest dose activity, negative = inhibition, most hits filed as inhibitors | 290,000 compounds, 0.71% hits | AID 2451, 2010; further: nearly all actives have a fitted effect of over 55% in size
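Giardia FBPA (40 nM reagent) was preincubated 10 min at RT with compound (up to 57.5 uM final), then substrate plus GAPDH/TPI/NAD/arsenate coupling system with diaphorase/resazurin was added; resorufin fluorescence (525/598 nm) was read after 20 min.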
TbPYK inhibitor: qHTS of Trypanosoma Brucei Inhibitors; pyruvate kinase (Trypanosoma brucei), Q57TT1; AID 624173, 2012; Potency, µM (highest dose often 76.8 µM), for inactives: at the highest dose activity, negative = inhibition, actives largely listed as inhibitors; 410,000 compounds, 0.12% hits; TbPYK enzyme, Kinase-Glo Plus ATP luminescence, 45 min; further: nearly all actives have a fitted effect of over 50% in size
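Enzyme and substrate buffer are dispensed first and compound is pin-transferred. ADP at 130 uM final then starts the reaction, which runs 45 min at room temperature. Detection reagent is added for 10 min before luminescence is imaged.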
AmpC no deterg: qHTS Inhibitors of AmpC Beta-Lactamase (assay without detergent); AmpC nitrocefin hydrolysis, absorbance 480 nm, 0.0001% Triton; AID 485341, 2010; 330,000 compounds, 0.52% hits; Potency, µM (doses to about 57.1 µM), without a hit: at the highest dose activity change, negative = inhibition, most hits filed as inhibitors; P00811;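 further: plate controls were no compound for no effect and no enzyme for full effect; nearly all actives have a fitted effect of over 20% in size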
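AmpC (5.3 nM in the dispensed reagent) in 20 mM phosphate pH 7.0 with 0.01% (detergent screen) or 0.0001% Triton X-100 was preincubated with compounds for 15 min at room temperature. Nitrocefin was then added from an 800 uM solution, and hydrolysis was followed at 480 nm.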
An asterisk follows results filed as active; u = inconclusive; x = no result given; [ ] = dose if it differs, or a comment. Unless noted, the call rests on the fitted dose curve; in most records, active means well fitted curve in the direction sought with a large enough effect; inconclusive means small, poorly fitted or top-dose-only effect, or another doubt; inactive means no such curve, though single readings can be large; an effect the other way counts as inactive or inconclusive. Unless noted, on the % scale 0 is the no-effect control and ±100 the full control effect; potency means the concentration at half of the fitted maximal effect.

SMILES | AmpC detergent | LmPK inhibitor | RE007 growth inh | Giardia FBPA inh | TbPYK inhibitor | AmpC no deterg
CCOc1ccc(NC(=O)/C=C\C(=O)N(c2ccc(C(C)C)cc2)C(C(=O)NCc2ccco2)c2ccc(F)cc2)cc1 (stereo not drawn) | 10% | x | x | x | 6% | x
Cc1sc(NC(=O)c2ccccc2)c(C#N)c1-c1ccccc1 | -14% | -1% | 0% | -15% | -11% | 25µM*
O=c1c(-c2ccccc2)coc2cc(O)cc(O)c12 | x | x | x | 20µM* | x | x
CC(C)CCNC(=O)CN1C(=O)CCn2nc(-c3cn(C)c4ccccc34)cc21 | 20% | x | x | x | 1% | x
Cc1ccc(/C=[N+](\[O-])c2ccc(N(C)C)cc2)c2nsnc12 | -12% | -2% | 4µM* | u | -20% | -7%
Cc1ccc(N2CCN(C(=O)c3cn(C)c4ccc(S(=O)(=O)N5CCC(C)CC5)cc4c3=O)CC2C)cc1 (stereo not drawn) | -3% | x | x | x | 2% | x
Cn1ccnc1P(=S)(c1nccn1C)N1CCOCC1 | -9% | 0% | 5% | -13% | -9% | -14%
CCCCCCCCCCCCCCCCn1cc[n+](CC(C)=O)c1 | 3% | 3% | 32µM* | 2% | -4% | -8%
COc1cccc(F)c1C(C[N+](=O)[O-])c1c(N)n(C)c(=O)n(C)c1=O (stereo not drawn) | 2% | 13% | 16µM* | -4% | -1% | -11%
Oc1ccc(-c2nc3ccccc3s2)cc1 | -1% | 16µM* | u | 4% | -10% | -29%
CCOc1ccccc1N(CC)C(=O)c1cc2c(=O)[nH]c3ccc(C)cc3c2s1 | 16% | x | x | x | 0% | x
O=C(O)c1cccc2c1NC(C(=O)O)C1CC(Sc3ccccc3[N+](=O)[O-])C(Cl)C21 (stereo not drawn) | 40µM* | u | -35% | -19% | -11% | -51%
COc1cc(/C=C2\CC/C(=C\c3cc(OC)c(OC)c(OC)c3)C2=O)cc(OC)c1OC | 4% | 1% | 4% | -2% | 2% | -30%
COc1ccc(NC(=O)c2ccc3c(=O)n4nc(Nc5cccc(Cl)c5C)sc4nc3c2)cc1 | -4% | x | x | x | 0% | x
CC(C)CC1=C/C(=C/c2ccc(-c3ccccc3)o2)C(=O)O1 | u | 2% | -21% | 1% | -12% | 32µM*
CN(CC(=O)Nc1ccc(Cl)c(C(F)(F)F)c1)C(=O)c1cn2ccccc2n1 | -6% | x | 30% | x | -1% | 35µM*
CC(=O)Nc1ccc(NC(=O)CCc2nc3cccnc3n2Cc2cccs2)cc1 | 0% | x | x | x | -2% | x
CCOC(=O)c1c(C)n(-c2ccccc2)c2ccc(OC(=O)c3cccc(Cl)c3)cc12 | 10% | x | x | x | 0% | x
O=C(CN1C(=O)NC2(CCCCC2)C1=O)Nc1cc(C(F)(F)F)ccc1N1CCCCC1 | -1% | x | -1% | x | 5% | -2%
CCOc1cc(/C=C2\SC(=O)N(c3ccc(O)cc3)C2=O)ccc1O | -5% | 1% | -6% | 10% | 0% | 10µM*
CCOC(=O)c1cc(CC)sc1/N=C/C1C(=O)NC(=S)NC1=O | 1% | -2%[11.5 µM] | -2% | 18µM* | -10% | -28%
O=C(Nc1cccc(Cl)c1)Nc1ncc(CCNc2ncnc3ccsc23)s1 | x | x | x | x | 0% | x
CNCc1ccccc1Sc1ccc(O)c(O)c1 | u | -12% | 0% | 2.5µM* | -18% | -34%
COCCNC(=O)c1c(NC(=O)Cc2coc3cc(C)ccc23)sc2c1CCCC2 | -7% | x | x | x | 3% | x
N#CC(C#N)=c1ccc2c(c1)N1C3=C(CCCC3)CC3CCCCC31N=2 (stereo not drawn) | -1% | 18µM* | -9% | -3% | u | -21%
SMILES | AmpC detergent | LmPK inhibitor | RE007 growth inh | Giardia FBPA inh | TbPYK inhibitor | AmpC no deterg
Cc1ccc2c(c1)C(=C(C#N)C#N)C(=O)N2CCN1CCOCC1 | -4% | -4% | -9% | 3.2µM* | 1% | 14%
C=CCNC(=O)c1ccc2c3n(nc2c1)-c1ccccc1CO3 | -9% | 14µM* | u | 0% | u | -17%
COc1cccc(Cn2c(-c3nonc3NC(C)=O)nc3ccccc32)c1 | 12% | x | x | x | -7% | x
O=C(Cn1cnnn1)N[C@@H]1C(=O)N2C(C(=O)O)=C(CSc3nncs3)CS[C@H]12 | x | x | x | x | -14% | x
O=C(NCSc1ccccc1)c1ccccc1 | -7% | x | 0% | x | -3% | -13%
COc1ccc(-c2nc3ccccc3s2)cc1 | 4% | 13µM* | u | -5% | u | -11%
Cc1ccc(S(=O)(=O)c2cn(C)c3cc(N4CCCC(C)C4)c(F)cc3c2=O)c(C)c1 (stereo not drawn) | 4% | x | x | x | 0% | x
CC(=NCC1CCCO1)c1c(O)n(Cc2ccccc2)c(=O)[nH]c1=O (stereo not drawn) | 7% | -4% | 0% | -1% | -2% | 2.2µM*
O=C(NCC(c1cccnc1)N1CCc2ccccc21)c1ccc(F)c(F)c1 (stereo not drawn) | 11% | x | x | x | 2% | x
CCOC(=O)CC(=O)CSc1nc2ccc(C)cc2cc1C#N | u | 20µM* | -11% | -17% | u | -33%
CC(C)(C)C1=CC(=O)C(=O)C(C(C)(C)C)=C1 | -14% | 14µM* | 13% | 7.1µM* | 8.9µM* | -12%
O=C1N=c2ccccc2=C1c1sc(=O)[nH]c1O | 2% | 10µM* | 9% | -2% | u | -17%
Cc1ccsc1/C=N/N=C/c1sccc1C | 10% | -24% | -12% | 18% | -24% | -26%
COc1ccc(N2CCN(CCCNC(=O)C3COc4ccc(OC)cc4C3)CC2)cc1 (stereo not drawn) | -5% | x | x | x | 0% | x
O=c1ccc2ccccc2c2ccccc12 | x | x | u | x | -2% | x
N#C/C(=C\c1ccc(Sc2ccc(Cl)cc2)o1)c1nc2ccccc2[nH]1 | -14% | -1% | 0% | -22% | -6% | 28µM*
CCOc1ccc(N2C(=O)CC(Sc3nnnn3-c3ccccc3)C2=O)cc1 (stereo not drawn) | -14% | 8% | 32µM* | 6% | -28% | 3%
